Several values for one entry are separate records, joined by “and”; a condition that tells them apart may be missing. Equal entries are not always repeated. Some compounds were tested as several samples or in several runs, with calls that do not always agree. Activity calls are given as the source filed them. How the source made its calls: active means hit-call score of the fitted dose curve at least 0.9, where 1 is the maximum; inactive means score below 0.9.

Chain of CCAAT/enhancer-binding protein beta (Homo sapiens) (P17676 whole entry, looked up): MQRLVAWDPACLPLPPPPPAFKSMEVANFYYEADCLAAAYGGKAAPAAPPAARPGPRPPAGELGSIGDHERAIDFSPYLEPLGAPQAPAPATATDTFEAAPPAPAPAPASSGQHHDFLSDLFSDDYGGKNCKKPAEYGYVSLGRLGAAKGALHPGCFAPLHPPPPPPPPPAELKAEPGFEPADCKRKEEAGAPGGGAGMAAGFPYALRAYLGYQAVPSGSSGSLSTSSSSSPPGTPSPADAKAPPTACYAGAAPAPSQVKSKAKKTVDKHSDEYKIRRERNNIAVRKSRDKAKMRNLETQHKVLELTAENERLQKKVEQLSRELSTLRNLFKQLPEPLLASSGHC

Tested on in one assay: not listed separately
The assay is described as follows: APR_HepG2_NuclearSize_72hr: Apredica 72-hour HepG2 Assay for Nuclear Size (AID 2282925). The settings on record: high-content imaging, actives raise or lower the signal. In a few lines:
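HepG2 cells were exposed to compounds at ten concentrations from 0.39 to 200 uM (duplicate, 0.5% DMSO final) for 72 hr. After fixation in 3.7% formaldehyde, nuclei were stained with Hoechst 33342 (2 ug/mL) and imaged at 20x.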
As to `CN(Cc1cnc2nc(N)nc(N)c2n1)c1ccc(C(=O)N[C@@H](CCC(=O)O)C(=O)O)cc1`, the call was inactive.
Same read-out and setting: the result for `O=C1NS(=O)(=O)c2ccccc21` reads “inactive”; that for `CCCCCCCCCCCCOS(=O)(=O)O`, “inactive”.
Broadly, the AC50 is the concentration at which the activity in the assay is half-maximal. Regarding `Cc1[nH]nc2c1N=C(c1ccccc1Cl)c1cc([N+](=O)[O-])ccc1N2`, the half-maximal activity concentration (AC50) is 0.325 µM (active).
`CCCCC=O`: the molecule was classed as inactive.
Consider `N=C(N)c1ccc(OCCCCCOc2ccc(C(=N)N)cc2)cc1`, for which the AC50 was 45.5 µM (active).
In the case of `CCCCC(CC)C(=O)O` (stereo unspecified), the call was inactive.
On the same count and under the same terms, then `CCCCCCCCCCCCCCC`, with “inactive”.
Turning to `OCC(CO)(CBr)CBr`, the result was inactive.

Tested on in the next assay: not listed separately
Put plainly: ATG_CRE_CIS: Attagene CIS-FACTORIAL HepG2 Assay for human cAMP Responsive Element (CRE) binding protein 3 (AID 2282926). The settings on record: HepG2 CRE cis-reporter, Attagene multiplexed mRNA; actives raise or lower the signal. In outline: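 HepG2 cells transiently transfected with a multiplexed reporter library (CRE-driven unit among them) were dosed for 24 h. Reporter mRNA was quantified by RT-PCR, fluorescent labelling, HpaI digestion and capillary electrophoresis, with bidirectional fitting against DMSO baseline.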
Take `CN(Cc1cnc2nc(N)nc(N)c2n1)c1ccc(C(=O)N[C@@H](CCC(=O)O)C(=O)O)cc1`: the outcome was inactive.
On to `CCCCCCCCCCCC[N+](C)(C)Cc1ccccc1`, for which the AC50 is 19.5 µM (active) and the outcome was inactive.
With `Cc1ccc(C(=O)c2ccccc2)cc1`, the call was inactive.
The same measure, in the same setting: then `O=CC(F)(F)C(F)(F)C(F)(F)C(F)F`, with “inactive”.
Turning to `C[C@]12CC[C@@H]3c4ccc(O)cc4CC[C@H]3[C@@H]1C[C@@H](O)[C@@H]2O`, the call was inactive.
Regarding `O=C1NS(=O)(=O)c2ccccc21`, the molecule was called inactive.
As for `Cc1cc(C(C)(C)C)c(O)c(C(C)(C)C)c1`, the molecule was classed as inactive.
`CC(C)(C)c1ccc(O)c(O)c1`: the AC50 is 47.8 µM (active) and 181 µM (active); the outcome was inactive.
With `CCCCCCCCCCCC(=O)O`, the molecule was classed as inactive.
In the case of `Cc1[nH]nc2c1N=C(c1ccccc1Cl)c1cc([N+](=O)[O-])ccc1N2`, the result was inactive.
Take `CCCCC=O`: the outcome was inactive.
Regarding `CN(C)c1ccc(C(=C2C=CC(=[N+](C)C)C=C2)c2ccccc2)cc1`, the AC50 was 2.56 µM (active) and the molecule was called inactive.
`O=C1OC2(c3ccccc31)c1cc(I)c(O)c(I)c1Oc1c2cc(I)c(O)c1I`: the call was inactive.
On the same count and under the same terms, then `CC(O)COc1ccccc1` (stereo unspecified), with “inactive”; and `CN(C)CCOC(c1ccccc1)c1ccccc1`, with “inactive”; and `N=C(N)c1ccc(OCCCCCOc2ccc(C(=N)N)cc2)cc1`, with “inactive”.
As for `CCCCC(CC)C(=O)O` (stereo unspecified), the molecule was called inactive.
Consider `Cc1ccc2ccc3ccc(C)cc3c2c1`, for which the molecule was classed as inactive.
Regarding `O=C(c1ccccc1)c1ccccc1`, the molecule was called inactive.
Take `COCN(COC)c1nc(N(COC)COC)nc(N(COC)COC)n1`: the call was inactive.
On to `CC(C)c1c(C(=O)Nc2ccccc2)c(-c2ccccc2)c(-c2ccc(F)cc2)n1CC[C@@H](O)C[C@@H](O)CC(=O)O`, for which the outcome was inactive.
Regarding `Cc1ccccc1C(OCCN(C)C)c1ccccc1` (stereo unspecified), the molecule was called inactive.
On to `O=C(CCCN1CCC(O)(c2ccc(Cl)cc2)CC1)c1ccc(F)cc1`, for which the AC50 is 52.9 µM (active).
As to `CCCCCCCCCCCCCCC`, the result was inactive.
On to `CC(C)C=O`, for which the molecule was classed as inactive.
Regarding `NC(=NCCCCCCN=C(N)/N=C(\N)Nc1ccc(Cl)cc1)/N=C(\N)Nc1ccc(Cl)cc1`, the AC50 is 24 µM (active) and the result was inactive.
For `O=C(NO)c1ccccc1`, the AC50 is 8.57 µM (active) and the molecule was called inactive.
`CCCCc1oc2ccccc2c1C(=O)c1cc(I)c(OCCN(CC)CC)c(I)c1`: the AC50 is 20.9 µM (active).
As for `O=C(CC(=O)C(F)(F)C(F)(F)C(F)(F)F)c1cccs1`, the AC50 was 44.6 µM (active) and 67.1 µM (active).
On to `C=C(c1ccc(C(=O)O)cc1)c1cc2c(cc1C)C(C)(C)CCC2(C)C`, for which the AC50 was 31.9 µM (active) and the result was inactive.
Regarding `CC(=O)Nc1ccc(O)cc1`, the outcome was inactive.
On the same count and under the same terms, the result for `OCC(CO)(CBr)CBr` reads “inactive”; that for `CCN(CC)CC`, “inactive”; that for `c1cnc2c(c1)ccc1cccnc12`, “inactive”.
Consider `CCCCc1ccc2ccccc2c1S(=O)(=O)O`, for which the molecule was classed as inactive.

Another assay deals with CCAAT/enhancer-binding protein beta (Homo sapiens) (UniProt P17676). The assay is described as follows: ATG_C_EBP_CIS: Attagene CIS-FACTORIAL HepG2 Assay for human CCAAT/Enhancer Binding Protein (C/EBP) beta (AID 2282927). The settings on record: HepG2 Attagene cis-factorial transcription factor reporter; actives raise or lower the signal. In a few lines:
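Following a 24 h incubation with test chemical, transfected HepG2 cells yielded RNA whose reporter transcripts were quantified by RT-PCR and fluorescent capillary electrophoresis, with DMSO serving as baseline for bidirectional fitting.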
Turning to `CN(Cc1cnc2nc(N)nc(N)c2n1)c1ccc(C(=O)N[C@@H](CCC(=O)O)C(=O)O)cc1`, the result was inactive.
For the molecule `CCCCCCCCCCCC[N+](C)(C)Cc1ccccc1`, the half-maximal activity concentration (AC50) was 18 µM (active) and the outcome was inactive.
Turning to `Cc1ccc(C(=O)c2ccccc2)cc1`, the result was inactive.
In the case of `O=CC(F)(F)C(F)(F)C(F)(F)C(F)F`, the outcome was inactive.
For `C[C@]12CC[C@@H]3c4ccc(O)cc4CC[C@H]3[C@@H]1C[C@@H](O)[C@@H]2O`, the result was inactive.
In the case of `O=C1NS(=O)(=O)c2ccccc21`, the result was inactive.
With `Cc1cc(C(C)(C)C)c(O)c(C(C)(C)C)c1`, the AC50 is 14.6 µM (active) and the result was inactive.
`CC(C)(C)c1ccc(O)c(O)c1`: the result was inactive.
Still for that read-out and setting: then `CCCCCCCCCCCC(=O)O`, with “inactive”.
Still for that read-out and setting: then `Cc1[nH]nc2c1N=C(c1ccccc1Cl)c1cc([N+](=O)[O-])ccc1N2`, with “inactive”; and `CCCCC=O`, with “inactive”.
As to `CN(C)c1ccc(C(=C2C=CC(=[N+](C)C)C=C2)c2ccccc2)cc1`, the outcome was inactive.
With `O=C1OC2(c3ccccc31)c1cc(I)c(O)c(I)c1Oc1c2cc(I)c(O)c1I`, the result was inactive.
Consider `CC(O)COc1ccccc1` (stereo unspecified), for which the outcome was inactive.
In the case of `CN(C)CCOC(c1ccccc1)c1ccccc1`, the result was inactive.
Take `N=C(N)c1ccc(OCCCCCOc2ccc(C(=N)N)cc2)cc1`: the outcome was inactive.
Same read-out and setting: the result for `CCCCC(CC)C(=O)O` (stereo unspecified) reads “inactive”; that for `Cc1ccc2ccc3ccc(C)cc3c2c1`, “inactive”; that for `O=C(c1ccccc1)c1ccccc1`, “inactive”.
For the molecule `COCN(COC)c1nc(N(COC)COC)nc(N(COC)COC)n1`, the outcome was inactive.
`CC(C)c1c(C(=O)Nc2ccccc2)c(-c2ccccc2)c(-c2ccc(F)cc2)n1CC[C@@H](O)C[C@@H](O)CC(=O)O`: the result was inactive.
On to `Cc1ccccc1C(OCCN(C)C)c1ccccc1` (stereo unspecified), for which the outcome was inactive.
On the same count and under the same terms, the result for `O=C(CCCN1CCC(O)(c2ccc(Cl)cc2)CC1)c1ccc(F)cc1` reads “inactive”; that for `CCCCCCCCCCCCCCC`, “inactive”.
On the same count and under the same terms, then `CC(C)C=O`, with “inactive”.
With `NC(=NCCCCCCN=C(N)/N=C(\N)Nc1ccc(Cl)cc1)/N=C(\N)Nc1ccc(Cl)cc1`, the AC50 is 24.6 µM (active) and the result was inactive.
For `O=C(NO)c1ccccc1`, the result was inactive.
With `CCCCc1oc2ccccc2c1C(=O)c1cc(I)c(OCCN(CC)CC)c(I)c1`, the AC50 is 95 µM (active).
Take `CS(=O)(=O)c1ccc([C@@H](CC2CCCC2)C(=O)Nc2cnccn2)cc1Cl`: the result was inactive.
`O=C(CC(=O)C(F)(F)C(F)(F)C(F)(F)F)c1cccs1`: the AC50 was 66 µM (active) and the result was inactive.
Taken in the same sequence, the figures for `C=C(c1ccc(C(=O)O)cc1)c1cc2c(cc1C)C(C)(C)CCC2(C)C` were 0.0309 µM (active) and “inactive”.
On to `CC(=O)Nc1ccc(O)cc1`, for which the outcome was inactive.
Same read-out and setting: the result for `OCC(CO)(CBr)CBr` reads “inactive”.
On the same count and under the same terms, then `CCN(CC)CC`, with “inactive”.
`c1cnc2c(c1)ccc1cccnc12`: the outcome was inactive.
On to `CCCCc1ccc2ccccc2c1S(=O)(=O)O`, for which the outcome was inactive.

The values are drawn from PubChem BioAssay (EPA / NIEHS).
